Measured values: publication PMC12136788
Substitutions are numbered along the chain they refer to. In all, about 5,800 sequences were measured (“enrichment r”: median about 0.68, highest 2% from about 11 on). The sample as a whole holds a higher share of the highest values than the screen did.

T1: UNK ZnF1-6 (called full-length) (human, UniProt Q9C0B0 30-357)
T1 sequence: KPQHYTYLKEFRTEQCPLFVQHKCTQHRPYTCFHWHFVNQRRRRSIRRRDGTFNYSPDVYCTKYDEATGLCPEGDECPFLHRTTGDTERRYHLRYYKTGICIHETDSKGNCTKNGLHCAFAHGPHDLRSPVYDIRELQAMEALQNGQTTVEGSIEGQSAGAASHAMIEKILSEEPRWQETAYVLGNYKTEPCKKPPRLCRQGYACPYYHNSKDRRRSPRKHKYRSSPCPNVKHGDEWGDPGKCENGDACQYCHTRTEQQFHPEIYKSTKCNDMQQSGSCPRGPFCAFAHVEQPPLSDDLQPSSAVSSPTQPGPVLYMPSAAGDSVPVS

B1: chr12:48145849:48145950:+|3pUTR|ENSG00000152556|msi1|FALSE|unique (ssRNA)
RNA: GGGAGUUCUACAGUCCGACGAUCCAUGACCAGUUCUGGCCAGGAGCUGGAGGAGCAGGCAGUGGGUGGGAGCUCCUUUUAGGUAGAAUUUAACAUGACUUCUGCCCCAGCUUUAUCUGUCACACAAGGCUGGGCACCUCUAGUCAACAGAGGAUUGAGCAUCA
B2: chr1:165890246:165890361:+|CDS|ENSG00000143179|unk|FALSE|unique (ssRNA)
RNA: GGGAGUUCUACAGUCCGACGAUCCUCCUGGGGCAGAAUGAGGUGGACUAUCGCCAGAAGCAGGUGGUCAUCCUGAGCCAGGAUAGCUUCUACCGUGUCCUUACCUCGGAGCAGAAGGCCAAAGCCCUGAAGGGCCAGUUCAACCAACAGAGGAUUGAGCAUCA
B3: chr2:96875881:96876275:-|three_prime_utr|ENSG00000168754|control|control|control (ssRNA)
RNA: GGGAGUUCUACAGUCCGACGAUCUCGCCCACCCCUCAGCCCUCCUCCCAGCCAUCUCCUCUUCCCUAAGGCCUCUGUCUCCAUAGCUCUGGUUUCCCUGGGCCUCAGUCCUCCCCACCCUCCUUCCUCUGUCUCCCUGUCACUCAACAGAGGAUUGAGCAUCA
B4: chr5:95604386:95604487:+|3pUTR|ENSG00000164291|msi1|total|mutant (ssRNA)
RNA: GGGAGUUCUACAGUCCGACGAUCCCUGCCAUCCAGUUCCCCCUCCAAGAAGCAAGUACCGAAACCACCUGCUUACGCAUUUUCCGAGAUUGGCCACAAAUUUAUAAACAAAUGUAUAUAUUCCUUUCCCCCUACACAAACGGUCAACAGAGGAUUGAGCAUCA
B5: ENSG00000198589:be:win_9101|3pUTR|ENSG00000198589|bound_else_gene|NA|bound_elsewhere_windowed (ssRNA)
RNA: GGGAGUUCUACAGUCCGACGAUCUUCAAGCAUGUUUUAGACCUAGAAAAGUAUGGUUUGGGGGAGGCUAUUUUAUUGUGUGGUUAGCACAAGGAAUCUAAUUUAUAGCAAGUGUGAAAUAGUUACCAUUUUUUCCUGAUCUGUCAACAGAGGAUUGAGCAUCA
B6: chr1:229632307:229632408:+|CDS|ENSG00000135763|unk|FALSE|bound_elsewhere (ssRNA)
RNA: GGGAGUUCUACAGUCCGACGAUCAUUUUAUAAGAAAAAGCUUGAACUGAAGGAAGAUAUUGUUGAAAGGCUUUGGAUCUAUAUAGAUAACAUUUUACAUAGCAGAAAAUUGCAGAAUCUCCUCAAGAAUGGAAAGACCAUUAACAACAGAGGAUUGAGCAUCA
B7: chr2:1632960:1633155:-|3pUTR|ENSG00000130508|msi1|FALSE|unique (ssRNA)
RNA: GGGAGUUCUACAGUCCGACGAUCGUCCAUUUUUUAGGUAUUAGAUAUGGCAGAAAAACCAUUUCCACUAUGCAAAGUUCUUUUAGACGUCAGUGAAAAUCAACUCUCAUACCUCAUGGUCUCUCUUUAAUUGACCAAAACCUUCAACAGAGGAUUGAGCAUCA
B8: ENSG00000168936:stop:overlap|stop_codon|ENSG00000168936|stop_codon|NA|stop_codon (ssRNA)
RNA: GGGAGUUCUACAGUCCGACGAUCGUGUGGCCAGCACCAACCCUGCUGUGCAGGCCUUUGACAUCUGGAGCUGGAGGCCUGCAUAGGCUGCAUGCAGACACGUGCCAGCGUGAAGCUGGUGAAGACCUGCCAGGAGGCAGCCACCAACAGAGGAUUGAGCAUCA
B9: chr20:3963869:3963970:-|CDS|ENSG00000101236|unk|FALSE|bound_elsewhere (ssRNA)
RNA: GGGAGUUCUACAGUCCGACGAUCAAUCUGCCUCUCAACAUAUAUAUUGUGGUUUUUGGUACUGCUAUAUUUGUCUUCAUCCUUAGUUUACUCUUCUGUUGCUACUUGAUUAGGUAACCAAUUUUCAUUCUAUGUUACUUCAAACAACAGAGGAUUGAGCAUCA
B10: chr17:75827259:75827360:-|3pUTR|ENSG00000092929|unk|FALSE|unique (ssRNA)
RNA: GGGAGUUCUACAGUCCGACGAUCGGACAGUUUGGCUGCUGUGUCUGCUGCGCACGCCCCCUCCCCGGACAGCACCUGCCACCUAGAAACUUUCUUAGCAAAAAAAUUAAUAAAAACAAAUCCAUUGUCCUCUUAAAAUAUGCCCAACAGAGGAUUGAGCAUCA
B11: ENSG00000107863:be:win_5701|CDS|ENSG00000107863|bound_else_gene|NA|bound_elsewhere_windowed (ssRNA)
RNA: GGGAGUUCUACAGUCCGACGAUCAGCACCUUGGCUUCAACAAACAGGCCCCUUCUUUCCAUACCACCACAGUCACCUGACCAAAUAAACGGAGAAAGCUUCCAGAACGUGAGCAAAAAUGCUAGUUCUGCAGCGAAUGCCCAACAACAGAGGAUUGAGCAUCA
B12: chr8:48920054:48920155:-|CDS|ENSG00000019549|unk|total|mutant (ssRNA)
RNA: GGGAGUUCUACAGUCCGACGAUCACCUAUUCAACUUUUUCUGGGCUGGCCAAACAUAAGCAGCUGCACUGCGAUGCCCAGUCCCGAAAAUCUUUCAGCUGUAAAUACUGUGACAAGGAAUAUGUGAGCCUGGGCGCCCUGAAGCAACAGAGGAUUGAGCAUCA
B13: chr3:62294290:62294391:+|3pUTR|ENSG00000144724|msi1|total|mutant (ssRNA)
RNA: GGGAGUUCUACAGUCCGACGAUCAACCCGUCCUCUAAAAAUUCCCUAUUACUCCUACCGCAAUCUAAUAAAAACUACCUACACCGUUACUGUUUUCUUUCCUUCUUUGCCAAAUGUUUUAUAAUAAAUCUCUUAAUUACAUACCAACAGAGGAUUGAGCAUCA
B14: chr3:62294290:62294391:+|3pUTR|ENSG00000144724|msi1|FALSE|unique (ssRNA)
RNA: B13 RNA with C27U, C28A, C57U, C58A, C83U, C84A
B15: chr17:77216858:77216994:+|3pUTR|ENSG00000129657|unk|FALSE|bound_elsewhere (ssRNA)
RNA: GGGAGUUCUACAGUCCGACGAUCUGUUUCUACCUUUAGUACCUUGCCACUCUUUUAAAACGCUGCUGUCAUUUCCCAUUUCUUAGUACUAAUGAUUCUUUGAUUCUCCCUCUAUUAUGUCUUAAUUCACUUUCCUUCCUAAAUCAACAGAGGAUUGAGCAUCA
B16: chr1:151249111:151249212:+|3pUTR|ENSG00000143398|unk|FALSE|unique (ssRNA)
RNA: GGGAGUUCUACAGUCCGACGAUCGCAGAUUGUUGAAUUCCUGUUCUAUCCCUUCUCUAUCCCACCCUGCCUUGAUAAUAUGUUAGCCCAUACCCCAAAUAACUGUCUAUAUUAGACACCCCCAGCCAGUUUCUGGCUGCCUGUCAACAGAGGAUUGAGCAUCA
B17: ENSG00000113300:stop:overlap|stop_codon|ENSG00000113300|stop_codon|NA|stop_codon (ssRNA)
RNA: GGGAGUUCUACAGUCCGACGAUCUGGAGCUCUUACUGCCUUUCCUGCCCCAAGUCAACGGCAUCCACCUUCCUGGCAGGAGGUAGUCAAGCACCUUCAGAGGACAGCCUUGAUUCACUUGUAAACUUGUGAAAAUCUGAACAUCAACAGAGGAUUGAGCAUCA
B18: ENSG00000070961:be:win_4401|3pUTR|ENSG00000070961|bound_else_gene|NA|bound_elsewhere_windowed (ssRNA)
RNA: GGGAGUUCUACAGUCCGACGAUCGUUAUGACAUCUGUCCUAAUUAGUUUCUUAAAUACAUUUACUACUUAAUGGUUUUGAAGCAACUGUUUAAUUUUUAAAAUUUUUGAAAACUUGCUAAUAACCUUUUGUUCAGAAUUUAGUCAACAGAGGAUUGAGCAUCA
B19: chr17:75827259:75827360:-|3pUTR|ENSG00000092929|unk|total|mutant (ssRNA)
RNA: B10 RNA with U83C, A84C, U95C, A96C
B20: chr12:64147824:64147925:+|3pUTR|ENSG00000196935|unk|total|mutant (ssRNA)
RNA: GGGAGUUCUACAGUCCGACGAUCCAUCUCUGUGGUGUCUUUGUUCCUUUCCUUUCAUUCAUCACUACUUUCUCCUUGACAGCCCGCUUGCAUUAAAUAAUGUGAAACUUUUACCUUUAAAAUAUUUUUUUAUCUCACUUUCAUCAACAGAGGAUUGAGCAUCA
B21: chr2:1632960:1633155:-|3pUTR|ENSG00000130508|msi1|total|mutant (ssRNA)
RNA: B7 RNA with U34C, A35C, U41C, A42C, U83C, A84C
B22: chr11:119024350:119024909:-|three_prime_utr|ENSG00000137700|control|control|control (ssRNA)
RNA: GGGAGUUCUACAGUCCGACGAUCUCCCACGGUGGCCUUCCCCCUGCACGCUCUGCGGGGAGAAAAGGAGGGGCCUGCCUGGCUAGCCCUGAACCUUUCACUUUCCAUUUCUGCGCCUUUUCUGUCACCCGGGUGGCGCUGGAACAACAGAGGAUUGAGCAUCA

Biological target: T1, UNK ZnF1-6 (called full-length)
Experiment: nsRBNS (natural sequence RNA bind-n-seq); RBNS binding buffer (assumed for nsRBNS): 25 mM Tris pH 7.5, 150 mM KCl, 3 mM MgCl2, 0.01% Triton X-100, 500 ug/ml BSA, 20 U/ml SUPERase-In, 4 C; UNK is unkempt and MSI1 is Musashi-1; names of the RNAs are library labels; protein concentration not given here; high values mean tight binding

Q: B1 was tested. Which binding signal did it give?
A: 6.28 enrichment R

Q: How did the binding signal turn out when B2 was run?
A: 0.748 enrichment R

Q: With B3 as the binder, how does the binding signal read?
A: 1.84 enrichment R

Q: How did the binding signal turn out when B4 was run?
A: 1.51 enrichment R

Q: B5 was tested. Which binding signal did it give?
A: 2.96 enrichment R

Q: Which binding signal does the source give for B6 here?
A: 2.37 enrichment R

Q: B7 was tested. Which binding signal did it give?
A: 0.915 enrichment R

Q: With B8 as the binder, how does the binding signal read?
A: 1.06 enrichment R

Q: Which binding signal does the source give for B9 here?
A: 2.08 enrichment R

Q: Which binding signal does the source give for B10 here?
A: 25.7 enrichment R

Q: How did the binding signal turn out when B11 was run?
A: 0.589 enrichment R

Q: B12 was tested. Which binding signal did it give?
A: 0.712 enrichment R

Q: How did the binding signal turn out when B13 was run?
A: 3.11 enrichment R

Q: How did the binding signal turn out when B14 was run?
A: 68.7 enrichment R

Q: How did the binding signal turn out when B15 was run?
A: 14 enrichment R

Q: How did the binding signal turn out when B16 was run?
A: 2.26 enrichment R

Q: For B17, which binding signal is on record?
A: 21.5 enrichment R

Q: With B18 as the binder, how does the binding signal read?
A: 5.85 enrichment R

Q: B19 was tested. Which binding signal did it give?
A: 0.989 enrichment R

Q: For B20, which binding signal is on record?
A: 2.22 enrichment R

Q: How did the binding signal turn out when B21 was run?
A: 0.41 enrichment R

Q: B22 was tested. Which binding signal did it give?
A: 0.719 enrichment R
